# Experimental data taken from PubChem BioAssay (Tox21).
# Values without a mark were called inactive. Inconclusive results are not listed. Where a call stands in place of a potency, no number is given. Active and inactive are the calls of the source. Unless noted, calls follow the shape of the full dose curve. Bridge positions count the residues as written; N and C are the ends. Square brackets hold non-standard residues; d marks the D form. Peptide text beside a SMILES is read from it. hArg = N=C(N)NCCCC[C@H](N)C(=O)O; Mpa = O=C(O)CCS
# Columns and labels:
# [1] = Nuclear factor erythroid 2-related factor 2/antioxidant responsive element (Nrf2/ARE) small molecule agonists: qHTS cell viability counter screen in human keratinocytes (AID 1919968; active = well fitted curve in the direction sought with a large enough effect in the repeat runs; an effect the other way counts as inactive or inconclusive; also: nearly all actives have a fitted effect of over 55% in size; also: potency is read from the fitted curve at half-maximal effect)
# Procedure, shortened: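 Measured as CellTiter-Fluor fluorescence, this readout tracks cytotoxicity in the same wells as the ARE-luciferase screen. HaCaT reporter cells (1,500/well) received compounds after a 5 h pre-incubation and were exposed for 23 h.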
# [2] = Nuclear factor erythroid 2-related factor 2/antioxidant responsive element (Nrf2/ARE) small molecule agonists: luciferase reporter gene qHTS assay in human keratinocytes (AID 1919969); also: nearly all actives have a fitted effect of over 35% in size; also: potency is read from the fitted curve at half-maximal effect
# [3] = target: Gonadotropin-releasing hormone receptor (Homo sapiens) (UniProt P30968); assay: Human gonadotropin-releasing hormone receptor (GnRHR) small molecule agonists, calcium flux assay in GnRHR-HEK293 cells (AID 1920063); also: nearly all actives have a fitted effect of over 35% in size
# Procedure, shortened: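 Fluorescence kinetics (480 nm excitation, 540 nm emission; 3 min, 1 s steps) report calcium mobilisation in human GnRHR-HEK293 cells in agonist mode. Dye incubation: 1 h, 37 C.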
# [4] = target: KiSS-1 receptor (Homo sapiens) (UniProt Q969F8); assay: Human kisspeptin (KISS1R) small molecule agonists, calcium flux assay in KISS1R-HEK293 cells (AID 1920064; active = well fitted curve in the direction sought with a large enough effect in the repeat runs; an effect the other way counts as inactive or inconclusive)
# Procedure, shortened: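 Measures KISS1R agonism through calcium-sensitive dye fluorescence in stably transfected HEK293 cells, read for 3 min after pin-tool compound delivery; 15-point titrations in triplicate.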
# [5] = G protein-coupled receptor (GPCR) small molecule agonists, calcium flux assay: HEK293 wild type cell line counter screen (AID 1920065)
# Procedure, shortened: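 Readout: fluorescence at 480 nm excitation/540 nm emission, sampled at 1 s intervals for 3 min. Cells had been cultured 18 h, then dye-loaded 1 h at 37 C before compound or ATP addition.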
# [6] = p53 small molecule agonists, cell-based qHTS assay with rat liver microsomes (AID 1963578)
# Procedure, shortened: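 Agonist mode in p53RE-bla reporter cells, with compounds co-incubated 16 h at 37 C alongside 0.5 mg/mL rat liver microsomes and 0.5 mg/mL NADPH (final), followed by a 2 h LiveBLAzer detection step.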
# [7] = p53 small molecule agonists, cell-based qHTS assay with human liver microsomes: qHTS cell viability counter screen (AID 1963579); also: nearly all actives have a fitted effect of over 45% in size
# Procedure, shortened: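 Metabolically activated exposure: compounds, human liver microsomes and NADPH (0.5 mg/mL final apiece) were added to p53RE-bla cells seeded 5 h earlier, left 16 h at 37 C, and then assessed for viability by CellTiter-Glo luminescence.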
# [8] = p53 small molecule agonists, cell-based qHTS assay with rat liver microsomes: qHTS cell viability counter screen (AID 1963580); also: nearly all actives have a fitted effect of over 45% in size
# Procedure, shortened: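 HCT-116 p53RE-bla, 4,000 cells/well, 5 h pre-incubation; cpd + rat liver microsomes 0.5 mg/mL + NADPH 0.5 mg/mL (final); 16 h, 37 C; CellTiter-Glo, 30 min RT; luminescence.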
# [9] = p53 small molecule agonists, cell-based qHTS assay: qHTS cell viability counter screen (AID 1963581); also: nearly all actives have a fitted effect of over 45% in size
# Procedure, shortened: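 In the same plates used for the p53 bla reporter, HCT-116 cells given compounds for 16 h at 37 C received CellTiter-Glo; luminescence was recorded 30 min later at room temperature.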
# [10] = p53 small molecule agonists, cell-based qHTS assay (AID 1963582; active = well fitted activation curve with a large enough effect in the signal ratio in the repeat runs, not every such curve was filed as active; the % refers to the signal ratio)
# Procedure, shortened: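 Compounds are pin-transferred in DMSO onto p53RE-bla cells and incubated 16 h at 37 C. The B/G FRET beta-lactamase substrate is then applied for 2 h at RT and fluorescence recorded.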
# [11] = target: 5-hydroxytryptamine receptor 2A (Homo sapiens) (UniProt P28223); assay: 5-hydroxytryptamine receptor 2A (HTR2A) small molecule antagonists, cell-based qHTS assay (AID 1963586); also: nearly all actives have a fitted effect of over 45% in size
# Procedure, shortened: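 Antagonist-mode intracellular calcium assay: DOI (4 nM) added after 5 min compound pre-incubation at room temperature to dye-loaded HTR2A-CHO cells. Fluorescence followed for 3 min, sampled every second.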
# [12] = target: 5-hydroxytryptamine receptor 2A (Homo sapiens) (UniProt P28223); assay: 5-hydroxytryptamine receptor 2A (HTR2A) small molecule agonists, cell-based qHTS assay (AID 1963587); also: nearly all actives have a fitted effect of over 30% in size
# Procedure, shortened: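 Kinetic calcium-flux fluorescence (2 min, 1 sec intervals) after compound addition in agonist mode. HTR2A-CHO cells were cultured 18 h, then dye-loaded 1 h at 37 C.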
# [13] = target: Muscarinic acetylcholine receptor M1 (Homo sapiens) (UniProt P11229); assay: Cholinergic receptor muscarinic 1 (CHRM1) small molecule antagonists, cell-based qHTS assay (AID 1963588); also: nearly all actives have a fitted effect of over 40% in size
# Procedure, shortened: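 CHRM1-CHO calcium-flux assay, antagonist mode. Cells were seeded 18 h, dye-loaded 1 h at 37 C and given compound for 5 min at RT, then acetylcholine was added at 50nM. FDSS fluorescence was read 3 min; 15 concentrations, three runs.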
# [14] = target: Muscarinic acetylcholine receptor M1 (Homo sapiens) (UniProt P11229); assay: Cholinergic receptor muscarinic 1 (CHRM1) small molecule agonists, cell-based qHTS assay (AID 1963589); also: nearly all actives have a fitted effect of over 35% in size
# Procedure, shortened: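 Each compound was tested at 15 concentrations across three independent runs on dye-loaded CHO cells stably expressing human CHRM1, reading intracellular calcium fluorescence kinetically at 1 sec intervals.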
# [15] = cAMP Responsive Elements (CRE) small molecule agonists, cell-based qHTS assay (AID 1963590)
# Procedure, shortened: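 Cell line: CRE-bla HEK 293T; medium DMEM/10% dialyzed FBS/0.1 mM NEAA/1 mM pyruvate/25 mM HEPES; 3 h compound exposure; beta-lactamase FRET readout after 2 h substrate loading at RT.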
# [16] = cAMP Responsive Elements (CRE) small molecule antagonists, cell-based qHTS assay (AID 1963591; active = well fitted inhibition curve with a large enough effect in the signal ratio in the repeat runs, not every such curve was filed as active; the % refers to the signal ratio)
# Procedure, shortened: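 Inhibition of NKH477-driven (0.25 uM final) CRE-beta-lactamase signal in HEK293T cells, 3 h compound exposure at 37 °C, detected by FRET substrate fluorescence.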
# [17] = target: Beta-2 adrenergic receptor (Homo sapiens) (UniProt P07550); assay: Adrenergic beta2 receptor (ADRB2) small molecule antagonists, cell-based qHTS assay (AID 1963592); also: series mostly up to about 92 µM; nearly all actives have a fitted effect of over 50% in size
# Procedure, shortened: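 Cells (CHO, stable ADRB2 overexpression) incubated 18-20hr at 37C; compounds added from DMSO; agonist mix (1nM isoproterenol, 100uM IBMX, 25uM Ro-20-1724) added; 0.5hr RT; d2-cAMP and anti-cAMP-cryptate added; 1hr RT; 665/615 nm read.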
# [18] = target: Beta-2 adrenergic receptor (Homo sapiens) (UniProt P07550); assay: Adrenergic beta2 receptor (ADRB2) small molecule agonists, cell-based qHTS assay (AID 1963593);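 also: CHO cells stably overexpressing human ADRB2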
# Procedure, shortened: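 CHO cells stably over-expressing ADRB2 were plated overnight at 37C, then dosed with compounds plus a stimulation mix containing 100uM IBMX and 25uM Ro-20-1724 for 0.5hr at room temperature. cAMP was measured by HTRF competition, 1hr.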
# [19] = target: D(2) dopamine receptor (Homo sapiens) (UniProt P14416); assay: Dopamine D2 receptor (DRD2) small molecule agonists, cell-based qHTS assay (AID 1963594); also: nearly all actives have a fitted effect of over 35% in size
# Procedure, shortened: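 cAMP accumulation in DRD2-HEK293 cells measured by HTRF after 1 h detection; compounds added 10 min before NKH477 (200nM […]) forskolin-analogue stimulation, 30 min at room temperature, with Ro20-1724 present at 0.1 mM final.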
# [20] = target: D(2) dopamine receptor (Homo sapiens) (UniProt P14416); assay: Dopamine D2 receptor (DRD2) small molecule antagonists, cell-based qHTS assay (AID 1963595; active = well fitted inhibition curve with a large enough effect in the signal ratio in the repeat runs, with a control signal flat; the % refers to the signal ratio)
# Procedure, shortened: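 Antagonism was scored as restored cAMP in HEK293-DRD2 cells. These cells were stimulated with 200 nM NKH477 and 12 nM quinpirole for 30 min at room temperature, in the presence of 0.1 mM Ro20-1724.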
# Sequence of Gonadotropin-releasing hormone receptor (Homo sapiens) (P30968 whole entry, looked up): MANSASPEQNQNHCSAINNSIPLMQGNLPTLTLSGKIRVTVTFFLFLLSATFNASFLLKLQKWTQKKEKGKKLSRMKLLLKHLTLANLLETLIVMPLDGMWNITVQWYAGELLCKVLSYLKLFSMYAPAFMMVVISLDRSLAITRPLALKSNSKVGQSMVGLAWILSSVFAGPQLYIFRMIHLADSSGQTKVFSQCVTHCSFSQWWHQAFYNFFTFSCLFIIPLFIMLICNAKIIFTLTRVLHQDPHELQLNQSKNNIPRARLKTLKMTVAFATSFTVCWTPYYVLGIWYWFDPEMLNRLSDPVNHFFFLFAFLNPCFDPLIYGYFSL
# Sequence of D(2) dopamine receptor (Homo sapiens) (P14416 whole entry, looked up): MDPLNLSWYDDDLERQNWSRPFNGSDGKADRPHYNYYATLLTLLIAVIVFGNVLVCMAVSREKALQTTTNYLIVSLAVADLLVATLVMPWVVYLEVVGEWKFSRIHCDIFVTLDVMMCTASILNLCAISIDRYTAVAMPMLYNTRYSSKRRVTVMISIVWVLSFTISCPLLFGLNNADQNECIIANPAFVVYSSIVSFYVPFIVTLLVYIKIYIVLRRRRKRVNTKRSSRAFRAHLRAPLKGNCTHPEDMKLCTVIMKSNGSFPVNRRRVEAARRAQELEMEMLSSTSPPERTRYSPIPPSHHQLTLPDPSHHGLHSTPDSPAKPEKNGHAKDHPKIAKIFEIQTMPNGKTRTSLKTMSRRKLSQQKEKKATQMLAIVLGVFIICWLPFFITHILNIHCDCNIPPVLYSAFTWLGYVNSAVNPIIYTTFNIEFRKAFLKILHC
# Sequence of 5-hydroxytryptamine receptor 2A (Homo sapiens) (P28223 whole entry, looked up): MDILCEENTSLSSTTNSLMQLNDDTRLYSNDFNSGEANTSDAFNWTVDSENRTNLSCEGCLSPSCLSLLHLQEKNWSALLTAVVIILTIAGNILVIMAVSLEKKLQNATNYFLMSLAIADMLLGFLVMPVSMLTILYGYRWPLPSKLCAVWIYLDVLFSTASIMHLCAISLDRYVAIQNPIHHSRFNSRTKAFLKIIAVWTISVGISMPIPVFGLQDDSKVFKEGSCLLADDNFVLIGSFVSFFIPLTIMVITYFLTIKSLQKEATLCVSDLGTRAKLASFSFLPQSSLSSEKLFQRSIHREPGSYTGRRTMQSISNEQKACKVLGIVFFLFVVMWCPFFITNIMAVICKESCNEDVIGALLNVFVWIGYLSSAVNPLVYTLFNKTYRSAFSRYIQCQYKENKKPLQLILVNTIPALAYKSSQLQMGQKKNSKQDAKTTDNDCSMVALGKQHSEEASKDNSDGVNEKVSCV
# Sequence of KiSS-1 receptor (Homo sapiens) (Q969F8 whole entry, looked up): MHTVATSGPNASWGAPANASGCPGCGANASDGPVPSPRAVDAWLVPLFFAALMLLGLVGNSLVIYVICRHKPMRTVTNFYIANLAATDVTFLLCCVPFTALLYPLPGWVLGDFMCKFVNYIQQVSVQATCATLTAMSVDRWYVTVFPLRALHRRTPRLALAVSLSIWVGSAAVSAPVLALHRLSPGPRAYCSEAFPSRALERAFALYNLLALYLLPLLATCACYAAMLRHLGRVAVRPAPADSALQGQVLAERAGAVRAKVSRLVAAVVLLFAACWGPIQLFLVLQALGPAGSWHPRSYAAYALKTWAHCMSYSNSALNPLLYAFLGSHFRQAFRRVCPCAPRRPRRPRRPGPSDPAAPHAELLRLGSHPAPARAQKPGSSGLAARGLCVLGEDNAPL
# Sequence of Beta-2 adrenergic receptor (Homo sapiens) (P07550 whole entry, looked up): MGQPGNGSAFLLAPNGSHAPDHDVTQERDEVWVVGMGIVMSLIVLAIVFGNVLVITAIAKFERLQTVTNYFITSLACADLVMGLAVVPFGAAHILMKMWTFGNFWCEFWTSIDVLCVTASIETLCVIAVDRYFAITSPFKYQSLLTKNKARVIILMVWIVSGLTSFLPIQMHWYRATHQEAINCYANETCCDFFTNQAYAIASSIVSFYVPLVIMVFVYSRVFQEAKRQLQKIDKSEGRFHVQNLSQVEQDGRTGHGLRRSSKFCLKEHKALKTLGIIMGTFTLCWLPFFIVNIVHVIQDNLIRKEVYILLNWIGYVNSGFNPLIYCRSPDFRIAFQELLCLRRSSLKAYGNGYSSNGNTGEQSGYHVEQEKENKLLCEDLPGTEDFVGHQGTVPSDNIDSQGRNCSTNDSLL
# Sequence of Muscarinic acetylcholine receptor M1 (Homo sapiens) (P11229 whole entry, looked up): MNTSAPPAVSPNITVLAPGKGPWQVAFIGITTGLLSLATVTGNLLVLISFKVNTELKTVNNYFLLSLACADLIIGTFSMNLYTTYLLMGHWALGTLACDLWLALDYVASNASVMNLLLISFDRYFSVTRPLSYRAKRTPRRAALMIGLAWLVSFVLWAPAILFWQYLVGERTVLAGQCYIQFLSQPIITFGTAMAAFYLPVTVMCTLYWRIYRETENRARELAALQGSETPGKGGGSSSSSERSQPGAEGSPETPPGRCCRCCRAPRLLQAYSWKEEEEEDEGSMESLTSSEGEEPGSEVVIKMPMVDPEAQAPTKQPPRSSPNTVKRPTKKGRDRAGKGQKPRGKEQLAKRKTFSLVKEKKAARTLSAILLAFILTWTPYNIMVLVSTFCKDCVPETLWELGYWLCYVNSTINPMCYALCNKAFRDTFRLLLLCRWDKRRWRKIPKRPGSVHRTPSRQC
Compound,Potency [1],Potency [2],Potency [3],Potency [4],Potency [5],Potency [6],Potency [7],Potency [8],Potency [9],Potency [10],Potency [11],Potency [12],Potency [13],Potency [14],Potency [15],Potency [16],Potency [17],Potency [18],Potency [19],Potency [20]
CC(S)C(C)S (configuration not stated),inactive,inactive,inactive,inactive,inactive,inactive,inactive,inactive,inactive,inactive,inactive,inactive,inactive,inactive,inactive,inactive,inactive,inactive,inactive,inactive
NC(=O)[C@@H]1CSSCCC(=O)N[C@@H](CCCCN=C(N)N)C(=O)NCC(=O)N[C@@H](CC(=O)O)C(=O)N[C@@H](Cc2c[nH]c3ccccc23)C(=O)N2CCC[C@H]2C(=O)N1 ([Mpa][hArg]GDWPC-NH2; disulfide 1-7),inactive,inactive,inactive,inactive,inactive,,inactive,inactive,inactive,inactive,,,,,,,,inactive,inactive,
c1csc(SSc2cccs2)c1,15.4 µM (active),6.11 µM (active),inactive,inactive,inactive,,inactive,,inactive,inactive,,inactive,inactive,inactive,inactive,inactive,inactive,inactive,inactive,inactive
OCCCCCO,inactive,inactive,inactive,inactive,inactive,inactive,inactive,inactive,inactive,inactive,inactive,inactive,inactive,inactive,inactive,inactive,inactive,inactive,,inactive
O=C[C@@H](O)[C@H](O)[C@H](O)CO,inactive,inactive,inactive,inactive,inactive,,inactive,inactive,inactive,inactive,inactive,inactive,inactive,inactive,inactive,inactive,inactive,inactive,inactive,inactive
CC(=O)c1ccc2c(c1)[C@H](NC(=O)c1ccc(F)cc1)[C@@H](O)C(C)(C)O2,inactive,inactive,inactive,inactive,inactive,inactive,inactive,inactive,inactive,inactive,inactive,inactive,inactive,inactive,inactive,inactive,inactive,,inactive,inactive
CC(CN=Cc1ccccc1O)N=Cc1ccccc1O (configuration not stated),inactive,inactive,inactive,inactive,inactive,,inactive,inactive,inactive,inactive,inactive,,inactive,,inactive,inactive,inactive,inactive,inactive,inactive
O=C(O)CCCCCCCCCC(=O)O,inactive,inactive,inactive,inactive,inactive,,inactive,inactive,inactive,,inactive,inactive,inactive,inactive,inactive,inactive,,,inactive,inactive
COC(=O)c1ccc(C(=O)O)cc1,inactive,inactive,inactive,inactive,inactive,,inactive,inactive,,inactive,,inactive,inactive,inactive,inactive,inactive,inactive,,inactive,inactive
CCN(CC)c1cccc(O)c1,inactive,11.1 µM (active),inactive,inactive,inactive,inactive,inactive,inactive,inactive,inactive,inactive,inactive,inactive,inactive,inactive,inactive,inactive,,inactive,inactive
CC(=O)c1ccc[nH]1,inactive,inactive,inactive,inactive,inactive,inactive,inactive,inactive,inactive,inactive,inactive,inactive,inactive,inactive,,inactive,inactive,,,inactive
O[Si](c1ccccc1)(c1ccccc1)c1ccccc1,inactive,inactive,inactive,inactive,inactive,inactive,inactive,inactive,inactive,,inactive,inactive,inactive,inactive,inactive,inactive,,,inactive,inactive
C[C@H]1C[C@H]2[C@@H]3CCC4=CC(=O)C=C[C@]4(C)[C@@]3(Cl)[C@@H](O)C[C@]2(C)[C@@]1(O)C(=O)CO,inactive,inactive,inactive,inactive,inactive,inactive,inactive,inactive,inactive,inactive,,,,,,,inactive,,inactive,inactive
Cc1ccccc1C(=O)Nc1ccc(C(=O)N2CCCC(O)c3cc(Cl)ccc32)c(C)c1 (configuration not stated),inactive,inactive,inactive,inactive,inactive,inactive,inactive,inactive,inactive,inactive,,inactive,inactive,inactive,inactive,inactive,inactive,,inactive,inactive
O=C1OC(=O)c2cc(Oc3ccc4c(c3)C(=O)OC4=O)ccc21,inactive,inactive,inactive,inactive,inactive,inactive,inactive,inactive,inactive,inactive,inactive,inactive,inactive,inactive,inactive,inactive,inactive,,inactive,inactive
